Measured values as given in the supplement of paper PMC11732987, “Enantioselective OTUD7B fragment discovery through chemoproteomics screening and high-throughput optimisation” (Communications Chemistry, 2025).

Columns and labels:
Assay in all cases: log2 ratio of Biotin-Ahx-Ub-VS probe labelling (fragment/DMSO); higher = less target engagement (more negative = stronger competition), active = hit call of the paper (q ≤ 0.05, log2 ratio ≤ -1)
Conditions in all cases: compound concentration: 200 uM; treatment time: 3 h
USP9X = USP9X (UniProt Q93008)
In short: (§1)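 HEK293T lysate (495 µg per sample, in Tris/CHAPS/IGEPAL buffer with protease inhibitors) was exposed in triplicate for 3 h to fragment at 200 µM or to vehicle, then to Biotin-Ahx-Ub-VS at 0.5 µM final for 1 h. Labelled DUBs were enriched on NeutrAvidin, digested with LysC and trypsin, and analysed by diaPASEF LC-MS/MS. Spectronaut label-free quantities were normalised to the global median, and values are average log2 ratios of fragment over vehicle from an unpaired t-test. Only proteins with ≥2 unique peptides were used.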

UniProt O00487 = target: UniProt O00487
In short: as §1

UniProt O00507 = target: UniProt O00507
In short: as §1

UniProt P51784 = target: UniProt P51784
In short: as §1

UniProt Q5T2D3 = target: T1, UniProt Q5T2D3
T1 sequence (whole entry): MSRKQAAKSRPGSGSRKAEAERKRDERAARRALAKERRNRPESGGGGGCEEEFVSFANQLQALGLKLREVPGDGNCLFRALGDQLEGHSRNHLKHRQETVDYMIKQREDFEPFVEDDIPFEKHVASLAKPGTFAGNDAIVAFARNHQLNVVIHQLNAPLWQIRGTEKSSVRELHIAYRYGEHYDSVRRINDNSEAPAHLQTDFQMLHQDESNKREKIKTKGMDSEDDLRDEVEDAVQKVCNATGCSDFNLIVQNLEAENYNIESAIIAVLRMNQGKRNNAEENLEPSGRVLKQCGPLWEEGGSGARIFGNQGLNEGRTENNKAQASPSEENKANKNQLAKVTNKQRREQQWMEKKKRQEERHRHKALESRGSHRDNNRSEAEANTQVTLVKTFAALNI
In short: as §1

UniProt Q8TE49 = target: T2, UniProt Q8TE49
T2 sequence (whole entry): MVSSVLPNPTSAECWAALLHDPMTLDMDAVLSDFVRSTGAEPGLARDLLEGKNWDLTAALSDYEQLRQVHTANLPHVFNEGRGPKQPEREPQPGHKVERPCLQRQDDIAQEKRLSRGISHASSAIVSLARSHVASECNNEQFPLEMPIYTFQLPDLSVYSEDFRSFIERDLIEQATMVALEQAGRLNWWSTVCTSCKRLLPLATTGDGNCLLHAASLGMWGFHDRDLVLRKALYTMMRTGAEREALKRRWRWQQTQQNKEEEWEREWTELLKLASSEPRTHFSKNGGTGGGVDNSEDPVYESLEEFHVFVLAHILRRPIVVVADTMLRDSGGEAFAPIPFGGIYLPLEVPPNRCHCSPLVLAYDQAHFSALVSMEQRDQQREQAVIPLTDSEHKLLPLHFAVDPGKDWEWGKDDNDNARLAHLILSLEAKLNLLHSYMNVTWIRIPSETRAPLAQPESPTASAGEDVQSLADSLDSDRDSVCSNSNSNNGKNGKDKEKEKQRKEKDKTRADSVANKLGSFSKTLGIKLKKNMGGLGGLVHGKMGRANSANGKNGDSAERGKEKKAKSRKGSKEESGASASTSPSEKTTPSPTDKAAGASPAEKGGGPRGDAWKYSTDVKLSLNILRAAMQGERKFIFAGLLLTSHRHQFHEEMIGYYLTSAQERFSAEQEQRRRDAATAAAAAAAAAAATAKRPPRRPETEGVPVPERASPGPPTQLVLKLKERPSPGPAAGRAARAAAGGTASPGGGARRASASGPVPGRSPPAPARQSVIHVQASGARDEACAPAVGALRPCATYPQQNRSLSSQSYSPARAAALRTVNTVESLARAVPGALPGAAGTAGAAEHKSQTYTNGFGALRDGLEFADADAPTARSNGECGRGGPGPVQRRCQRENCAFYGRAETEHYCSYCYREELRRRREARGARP
In short: as §1

UniProt Q9P2H5 = target: T3, UniProt Q9P2H5
T3 sequence (whole entry): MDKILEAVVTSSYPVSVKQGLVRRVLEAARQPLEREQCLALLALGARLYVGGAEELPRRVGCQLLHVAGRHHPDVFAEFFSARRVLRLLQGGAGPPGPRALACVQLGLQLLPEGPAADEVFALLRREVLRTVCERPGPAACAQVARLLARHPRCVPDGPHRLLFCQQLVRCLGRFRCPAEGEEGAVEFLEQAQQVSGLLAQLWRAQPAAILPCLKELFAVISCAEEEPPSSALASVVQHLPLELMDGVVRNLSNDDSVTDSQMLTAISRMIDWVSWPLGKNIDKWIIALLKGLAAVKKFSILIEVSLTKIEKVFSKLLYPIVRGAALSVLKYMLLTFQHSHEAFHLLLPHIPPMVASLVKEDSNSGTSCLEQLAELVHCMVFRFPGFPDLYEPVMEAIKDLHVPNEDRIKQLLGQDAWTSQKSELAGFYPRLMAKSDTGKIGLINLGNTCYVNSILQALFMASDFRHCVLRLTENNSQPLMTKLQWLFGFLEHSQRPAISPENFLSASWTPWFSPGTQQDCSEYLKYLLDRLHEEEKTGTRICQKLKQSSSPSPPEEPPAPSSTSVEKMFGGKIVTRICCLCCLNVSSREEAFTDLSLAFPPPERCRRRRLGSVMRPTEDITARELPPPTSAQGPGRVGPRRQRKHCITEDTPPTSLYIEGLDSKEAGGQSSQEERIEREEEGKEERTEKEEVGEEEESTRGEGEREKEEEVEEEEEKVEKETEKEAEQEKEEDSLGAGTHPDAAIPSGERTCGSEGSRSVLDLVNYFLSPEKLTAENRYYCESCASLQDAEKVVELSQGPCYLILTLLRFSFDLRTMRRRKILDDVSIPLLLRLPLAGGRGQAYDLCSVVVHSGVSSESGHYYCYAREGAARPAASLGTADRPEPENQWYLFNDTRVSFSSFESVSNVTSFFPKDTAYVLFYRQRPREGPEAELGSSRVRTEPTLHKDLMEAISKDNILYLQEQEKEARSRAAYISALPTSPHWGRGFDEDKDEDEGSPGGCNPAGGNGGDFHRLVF
In short: as §1

UniProt Q9UGI0 = target: T4, UniProt Q9UGI0
T4 sequence (whole entry): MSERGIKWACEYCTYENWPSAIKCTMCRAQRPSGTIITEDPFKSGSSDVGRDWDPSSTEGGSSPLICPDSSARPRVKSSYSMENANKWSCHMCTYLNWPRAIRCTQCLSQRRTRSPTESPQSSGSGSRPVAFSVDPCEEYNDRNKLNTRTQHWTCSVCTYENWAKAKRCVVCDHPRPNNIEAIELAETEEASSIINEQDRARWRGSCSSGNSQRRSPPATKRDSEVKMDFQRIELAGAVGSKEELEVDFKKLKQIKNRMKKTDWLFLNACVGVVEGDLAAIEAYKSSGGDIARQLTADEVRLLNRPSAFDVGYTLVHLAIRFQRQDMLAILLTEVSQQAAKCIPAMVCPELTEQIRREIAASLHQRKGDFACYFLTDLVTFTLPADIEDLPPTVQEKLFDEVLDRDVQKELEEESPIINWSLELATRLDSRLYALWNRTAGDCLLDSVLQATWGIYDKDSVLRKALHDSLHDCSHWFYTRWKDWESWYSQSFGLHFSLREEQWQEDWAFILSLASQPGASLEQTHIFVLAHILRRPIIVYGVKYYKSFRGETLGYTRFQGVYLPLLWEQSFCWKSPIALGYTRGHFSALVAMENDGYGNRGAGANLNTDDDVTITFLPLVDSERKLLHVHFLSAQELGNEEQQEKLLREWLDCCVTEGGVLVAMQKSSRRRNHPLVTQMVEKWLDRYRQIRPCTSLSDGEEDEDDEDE
In short: as §1

YOD1 = target: T5, YOD1 (UniProt Q5VVQ6)
T5 sequence (whole entry): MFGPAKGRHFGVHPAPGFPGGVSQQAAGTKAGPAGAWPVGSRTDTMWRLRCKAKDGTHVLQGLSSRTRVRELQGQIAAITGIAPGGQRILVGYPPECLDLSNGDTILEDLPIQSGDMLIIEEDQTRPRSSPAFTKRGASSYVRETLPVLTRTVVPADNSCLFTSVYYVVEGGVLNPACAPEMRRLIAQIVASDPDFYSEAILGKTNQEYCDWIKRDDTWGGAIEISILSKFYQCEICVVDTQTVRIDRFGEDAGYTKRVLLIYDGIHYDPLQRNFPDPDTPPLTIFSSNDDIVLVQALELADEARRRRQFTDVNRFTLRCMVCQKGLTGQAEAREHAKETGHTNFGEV
In short: as §1

Measured: log2 ratio of Biotin-Ahx-Ub-VS probe labelling

Sequence of UniProt O00487 (O00487 whole entry): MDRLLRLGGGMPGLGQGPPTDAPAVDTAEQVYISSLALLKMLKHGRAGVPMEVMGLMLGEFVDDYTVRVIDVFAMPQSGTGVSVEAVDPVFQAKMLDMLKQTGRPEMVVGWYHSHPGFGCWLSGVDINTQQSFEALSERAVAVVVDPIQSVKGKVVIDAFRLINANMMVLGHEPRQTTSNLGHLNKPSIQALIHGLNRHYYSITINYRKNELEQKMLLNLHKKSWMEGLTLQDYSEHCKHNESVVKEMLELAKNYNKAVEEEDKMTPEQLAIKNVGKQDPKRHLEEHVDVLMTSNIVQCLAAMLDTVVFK
Sequence of UniProt O00507 (O00507 whole entry): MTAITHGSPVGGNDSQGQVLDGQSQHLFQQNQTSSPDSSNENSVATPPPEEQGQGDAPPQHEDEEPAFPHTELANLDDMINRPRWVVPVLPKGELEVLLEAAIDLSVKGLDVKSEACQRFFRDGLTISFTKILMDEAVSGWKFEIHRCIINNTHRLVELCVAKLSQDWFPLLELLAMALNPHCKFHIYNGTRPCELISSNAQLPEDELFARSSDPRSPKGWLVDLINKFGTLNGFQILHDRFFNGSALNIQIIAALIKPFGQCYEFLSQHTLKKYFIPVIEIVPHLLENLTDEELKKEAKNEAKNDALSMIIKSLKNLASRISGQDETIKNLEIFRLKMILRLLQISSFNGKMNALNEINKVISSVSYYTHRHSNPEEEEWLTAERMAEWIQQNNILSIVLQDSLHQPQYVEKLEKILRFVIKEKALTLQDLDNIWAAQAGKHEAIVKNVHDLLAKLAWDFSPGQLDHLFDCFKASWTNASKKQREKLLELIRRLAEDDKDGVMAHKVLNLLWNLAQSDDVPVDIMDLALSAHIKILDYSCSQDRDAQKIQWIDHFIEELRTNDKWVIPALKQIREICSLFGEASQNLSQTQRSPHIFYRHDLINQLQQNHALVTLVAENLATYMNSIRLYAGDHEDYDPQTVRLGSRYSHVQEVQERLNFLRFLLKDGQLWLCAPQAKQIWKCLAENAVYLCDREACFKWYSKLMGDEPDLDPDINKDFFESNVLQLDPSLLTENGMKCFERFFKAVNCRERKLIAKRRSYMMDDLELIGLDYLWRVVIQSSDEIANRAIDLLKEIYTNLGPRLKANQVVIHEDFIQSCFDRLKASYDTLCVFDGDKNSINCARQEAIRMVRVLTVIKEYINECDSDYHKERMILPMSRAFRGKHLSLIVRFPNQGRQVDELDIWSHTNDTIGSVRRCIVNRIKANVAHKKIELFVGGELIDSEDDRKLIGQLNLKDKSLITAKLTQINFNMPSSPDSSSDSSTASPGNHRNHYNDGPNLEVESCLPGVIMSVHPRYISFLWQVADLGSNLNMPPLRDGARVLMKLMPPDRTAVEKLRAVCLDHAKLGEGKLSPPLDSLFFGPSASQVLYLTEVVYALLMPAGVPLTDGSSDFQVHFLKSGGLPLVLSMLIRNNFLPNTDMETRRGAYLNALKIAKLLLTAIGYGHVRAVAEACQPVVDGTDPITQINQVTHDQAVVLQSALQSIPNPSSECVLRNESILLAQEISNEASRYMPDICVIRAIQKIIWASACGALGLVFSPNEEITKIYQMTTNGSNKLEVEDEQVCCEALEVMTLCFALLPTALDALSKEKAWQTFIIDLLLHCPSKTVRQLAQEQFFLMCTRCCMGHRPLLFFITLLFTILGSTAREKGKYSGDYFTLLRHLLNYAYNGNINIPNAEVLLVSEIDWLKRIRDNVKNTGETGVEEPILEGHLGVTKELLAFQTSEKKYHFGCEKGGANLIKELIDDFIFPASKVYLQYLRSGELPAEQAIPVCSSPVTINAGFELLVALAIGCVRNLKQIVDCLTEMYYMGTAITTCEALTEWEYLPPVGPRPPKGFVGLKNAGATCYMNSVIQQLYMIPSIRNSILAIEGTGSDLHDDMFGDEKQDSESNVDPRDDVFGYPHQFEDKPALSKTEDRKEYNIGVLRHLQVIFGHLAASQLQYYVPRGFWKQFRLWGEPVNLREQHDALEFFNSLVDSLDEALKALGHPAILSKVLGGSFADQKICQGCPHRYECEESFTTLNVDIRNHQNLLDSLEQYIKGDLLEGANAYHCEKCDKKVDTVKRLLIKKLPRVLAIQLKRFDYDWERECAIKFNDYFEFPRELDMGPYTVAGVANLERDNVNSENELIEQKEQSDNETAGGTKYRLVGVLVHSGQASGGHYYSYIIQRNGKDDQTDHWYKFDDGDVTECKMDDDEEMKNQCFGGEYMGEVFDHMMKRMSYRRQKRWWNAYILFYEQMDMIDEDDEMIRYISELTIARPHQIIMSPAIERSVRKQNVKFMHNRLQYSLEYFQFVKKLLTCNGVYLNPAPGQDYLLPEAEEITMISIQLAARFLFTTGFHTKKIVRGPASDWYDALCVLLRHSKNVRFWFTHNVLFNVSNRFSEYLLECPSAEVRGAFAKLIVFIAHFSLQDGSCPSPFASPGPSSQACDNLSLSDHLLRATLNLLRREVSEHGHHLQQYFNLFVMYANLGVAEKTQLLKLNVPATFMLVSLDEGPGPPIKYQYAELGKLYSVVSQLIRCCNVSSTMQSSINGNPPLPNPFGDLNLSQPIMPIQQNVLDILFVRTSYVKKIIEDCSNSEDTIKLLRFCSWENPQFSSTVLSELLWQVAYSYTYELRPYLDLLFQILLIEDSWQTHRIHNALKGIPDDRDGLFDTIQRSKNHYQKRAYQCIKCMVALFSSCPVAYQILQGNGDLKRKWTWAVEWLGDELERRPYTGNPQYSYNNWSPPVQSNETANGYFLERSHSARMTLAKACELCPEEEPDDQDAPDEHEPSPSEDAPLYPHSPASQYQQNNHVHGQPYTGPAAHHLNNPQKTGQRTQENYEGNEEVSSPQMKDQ
Sequence of UniProt P51784 (P51784 whole entry): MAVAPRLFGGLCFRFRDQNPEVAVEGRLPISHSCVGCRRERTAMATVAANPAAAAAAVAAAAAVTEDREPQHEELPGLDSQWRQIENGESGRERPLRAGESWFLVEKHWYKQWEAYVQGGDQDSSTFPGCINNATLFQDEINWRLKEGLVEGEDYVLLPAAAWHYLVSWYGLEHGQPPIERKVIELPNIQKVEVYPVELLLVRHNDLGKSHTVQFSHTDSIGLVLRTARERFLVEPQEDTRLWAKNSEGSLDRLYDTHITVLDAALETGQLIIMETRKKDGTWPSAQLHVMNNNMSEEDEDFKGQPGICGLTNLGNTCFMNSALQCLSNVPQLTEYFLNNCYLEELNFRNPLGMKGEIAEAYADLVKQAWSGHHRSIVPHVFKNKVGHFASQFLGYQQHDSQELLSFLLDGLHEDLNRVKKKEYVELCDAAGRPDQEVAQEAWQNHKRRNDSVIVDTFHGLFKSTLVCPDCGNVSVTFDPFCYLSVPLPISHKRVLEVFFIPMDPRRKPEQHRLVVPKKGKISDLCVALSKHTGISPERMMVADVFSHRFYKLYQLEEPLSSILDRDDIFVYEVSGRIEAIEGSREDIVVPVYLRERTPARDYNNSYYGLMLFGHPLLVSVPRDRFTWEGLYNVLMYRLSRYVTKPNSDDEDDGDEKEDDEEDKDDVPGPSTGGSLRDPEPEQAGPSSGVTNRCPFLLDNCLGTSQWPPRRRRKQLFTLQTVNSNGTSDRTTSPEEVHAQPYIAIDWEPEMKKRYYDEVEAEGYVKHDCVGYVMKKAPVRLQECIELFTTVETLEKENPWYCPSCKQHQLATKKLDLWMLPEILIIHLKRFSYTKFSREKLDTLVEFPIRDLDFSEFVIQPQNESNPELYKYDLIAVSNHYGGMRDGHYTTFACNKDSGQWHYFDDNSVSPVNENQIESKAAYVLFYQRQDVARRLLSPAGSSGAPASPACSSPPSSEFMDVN

O=C(CCl)N1CCC(S(=O)(=O)c2ccc(F)cc2)CC1
inactive: USP9X -0.118 | UniProt O00487 0.043 | UniProt O00507 0.0377 | UniProt P51784 -0.0572 | UniProt Q5T2D3 -0.0766 | UniProt Q8TE49 -0.856 | UniProt Q9P2H5 -0.104 | UniProt Q9UGI0 -0.887 | YOD1 0.119
